Screening results as filed in PubChem.
A selection: hits, their analogues and other compounds. The true share with any hit is near 3.4%.
GPR151 activ – activators of human GPR151, primary screen, cell-based, PathHunter beta-arrestin, luminescence; G-protein coupled receptor 151 (Homo sapiens), Q8TDV0; PathHunter beta-arrestin GPR151 cells; activation, % at 11.2 µM; hit rate 1% among 650,000; AID 1508602, 2020; in the data active = activation above about 4.9%
Target sequence (Q8TDV0 whole entry, looked up): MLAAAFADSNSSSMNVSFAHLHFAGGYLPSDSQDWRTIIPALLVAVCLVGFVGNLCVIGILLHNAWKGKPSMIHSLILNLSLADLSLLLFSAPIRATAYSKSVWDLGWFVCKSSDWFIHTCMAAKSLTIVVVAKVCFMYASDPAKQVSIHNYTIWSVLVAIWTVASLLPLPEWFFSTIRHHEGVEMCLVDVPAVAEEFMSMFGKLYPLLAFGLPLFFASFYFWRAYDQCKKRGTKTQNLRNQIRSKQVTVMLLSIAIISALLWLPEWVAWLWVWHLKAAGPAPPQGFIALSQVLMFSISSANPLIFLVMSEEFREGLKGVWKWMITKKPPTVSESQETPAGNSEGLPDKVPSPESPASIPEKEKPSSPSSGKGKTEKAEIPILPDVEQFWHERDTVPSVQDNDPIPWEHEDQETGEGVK
MITF inh – MITF inhibitors, primary screen, biochemical, AlphaScreen, human. Microphthalmia-associated transcription factor (Homo sapiens), O75030. AlphaScreen MITF homodimerization, bead proximity signal. inhibition, % at 2.6 µM. hit rate 0.91% among 650,000. AID 1259374, 2018; in the data active = inhibition above about 50%
FBW7 act – FBW7 E3 ligase activators, primary screen, biochemical, AlphaScreen, human | F-box/WD repeat-containing protein 7 (Homo sapiens), Q969H0 | AlphaScreen FBW7–phospho-cyclin E peptide binding, activator screen | normalized activity (activation), % at 26.1 µM | hit rate 0.13% among 650,000 | AID 1259310, 2017; in the data active = normalized activity above about 1.9%;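 also: purified mutant Fbw7 with reduced substrate affinity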
TEAD-YAP block – TEAD-YAP interaction inhibition, primary screen, TEAD-YAP interaction inhibitor project, luminescence, HEK-TIYL cells | TEAD-Gal4/YAP UAS-luciferase luminescence | inhibition, % at 9.12 µM | hit rate 1.4% among 640,000; in the data active = inhibition above about 32%
Large screens that a line does not name were inactive.

Cc1ccc(N2CC(=O)Nc3ccccc3S2(=O)=O)cc1C	TEAD-YAP block 52
CC(Sc1nnc(-c2ccc(C(C)(C)C)cc2)o1)C(=O)Nc1nccs1 (stereo not drawn)	TEAD-YAP block 52
CCOc1ccc(C(=O)Nc2ccc(S(=O)(=O)N3CCCCC3c3cccnc3)cc2)cc1 (stereo not drawn)	TEAD-YAP block 33
CCc1cc2c(=O)c(-c3ccc4c(c3)OCCCO4)coc2cc1OC(=O)c1ccco1	TEAD-YAP block 44
Cc1c(C(=O)OC(C)C)[nH]c2c1C(=O)CC(c1cccs1)C2 (stereo not drawn)	TEAD-YAP block 60.1
O=C(N/N=C/c1ccccc1F)/C(=C/c1ccccc1O)NC(=O)c1ccccc1	TEAD-YAP block 89.1
C=CCN1/C(=C/c2cccc[n+]2C)Sc2ccccc21	TEAD-YAP block 77
O=C1c2cnccc2CN1Cc1ccc(F)cc1	none
CCOc1ccc(S(=O)(=O)Nc2ccc(NC(C)=O)cc2)cc1C	none
Cc1ccc2c(C)nc(Nc3nc(O)cc(=O)[nH]3)nc2c1	none
CC(C)(C)C1CCC(OC(=O)Nc2ccc3ccccc3c2)CC1 (stereo not drawn)	TEAD-YAP block 80
CC1=Nc2cc(C(=O)NCCCOC(C)C)ccc2Sc2ccccc21	TEAD-YAP block 38.3
Cc1[nH]n(-c2ccccc2)c(=O)c1C(=O)c1ccc(Cl)cc1	TEAD-YAP block 61
O=C(Cc1ccc2c(c1)CCCC2)Nc1nccs1	none
COc1cc(-c2cnn3ccc(NCCO)nc23)ccc1O	none
COc1cc2c(cc1OC)[C@@H]1C(=O)c3ccc4c(c3O[C@@H]1CO2)C=CC(C)(C)O4	TEAD-YAP block 68.9
COc1ccc(CN2CCc3ccccc3C2)c(OC)c1	none
c1ccc(Nc2nc(NC3CC3)c3ncn(-c4ccccc4)c3n2)cc1	TEAD-YAP block 47
N=c1sc2c(n1CC(=O)c1ccccc1)CCCC2	TEAD-YAP block 91.0
COc1ccc(N(CC(=O)Nc2cccc(Cl)c2C)S(=O)(=O)c2ccc(C)cc2)cc1	none
O=C(N/N=C/c1ccc(F)cc1)c1cc2sccc2[nH]1	TEAD-YAP block 48.9
COc1ccccc1C1CC(=O)c2c(ccc3ccccc23)N1 (stereo not drawn)	TEAD-YAP block 61
CC(=O)c1cccc(-c2nc(Nc3ccccc3)c3ncn(-c4ccsc4)c3n2)c1	none
COc1cc([N+](=O)[O-])ccc1NC(=O)/C(=C\c1ccc2c(c1)OCO2)NC(=O)c1ccccc1Br	none
Cc1ccc(-c2cnn3c(N4CCN(C)CC4)ccnc23)cc1	none
CC(C)N1CCc2c(sc(NC(=O)CCc3ccccc3)c2C#N)C1	none
C(=N\Nc1nn[nH]n1)/c1ccc(N2CCOCC2)cc1	MITF inh 58
COc1ccc(Br)cc1/C=C1\N=C(c2ccc(Br)o2)OC1=O	none
CN(CCc1ccccc1)C1CCCN(Cc2ccccn2)C1 (stereo not drawn)	none
NCCOc1ccc(C(=O)Nc2ccc3[nH]ncc3c2)cn1	TEAD-YAP block 54
CCOC(=O)c1cnn(-c2nc(C)nc3sc(-c4ccccc4)cc23)c1/N=C/N(C)C	TEAD-YAP block 34
O=C1OC(/C=C/c2ccc(Cl)cc2Cl)=NC/1=C\c1ccco1	none
CCOc1ccc(-c2cnc3ccccc3n2)cc1	TEAD-YAP block 75
Cc1ccc2[nH]c3c(c2c1)CCCC3NC(N)=O (stereo not drawn)	none
O=C(Nc1ccc(-c2nc3cccnc3s2)cc1)C1CC1	TEAD-YAP block 75
Cc1nc2ccc(C(=O)N3CCCC(c4c(S(C)(=O)=O)cnc5ncnn45)C3)cc2[nH]1 (stereo not drawn)	none
Nc1nc(SCC(=O)NC2CCCCC2)nc2sc3c(c12)CCCC3	TEAD-YAP block 53.4
COc1cc([N+](=O)[O-])ccc1NC(=S)NCc1ccco1	none
